{"source": "the supplement of paper PMC7858590", "note": "± gives the standard deviation of the averaged measurements. In all, about 3,800 compounds were measured (“cell shape (eccentricity) Z-score vs DMSO control”: median about 1.1, lowest 2% from about -4.7 on). The sample holds the lowest values, similar compounds and a random draw of the others, so the mix is not that of the screen.", "data": [{"test_system": "human monocyte-derived macrophages (M0)", "experiment": "cell shape (eccentricity) Z-score vs DMSO control; higher = more elongated, M2-like morphology", "conditions": "20 µM; 24 h; macrophage state: M0 (M-CSF)", "procedure": "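Primary human monocyte-derived macrophages (M-CSF differentiated, pooled from 4 donors, 5000 cells/well in 384-well plates) were treated with each compound at 20 uM for 24 h, then fixed and stained with phalloidin/DAPI and imaged on an Opera Phenix (6 fields, about 1000 cells/well). Cell eccentricity was measured with CellProfiler, and a Z-score (t-test) was computed against 4 DMSO control wells in the same row. Negative values mean round (M1-like) cells and positive values mean elongated (M2-like) cells; the paper's hit cutoffs are Z <= -4 (M1) and Z >= 6 (M2). Scale: negative = round, M1-like.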", "values": [{"smiles": "CCCCCC1C(=O)O/C(=C\\C(=O)O)C1=O", "note": "(stereo not drawn)", "cell shape (Z-score)": -1.15}, {"smiles": "CC(=O)O[C@H]1C[C@@H](OC(C)=O)C(C)(C)C2C[C@@H](OC(C)=O)[C@]3(C)C(CC[C@@]4(C)[C@H](c5ccoc5)OC(=O)[C@H]5O[C@]543)[C@]21C", "note": "(stereo partly drawn)", "cell shape (Z-score)": -2.55}, {"smiles": "COC(=O)[C@@H]1[C@H]2C[C@H]3c4[nH]c5ccccc5c4CCN3C[C@@H]2CC[C@@H]1O", "cell shape (Z-score)": -0.402}, {"smiles": "COc1ccc(C(=C2C(=O)Nc3ccccc32)c2ccc(OC)cc2)cc1", "cell shape (Z-score)": 1.61}, {"smiles": "COc1cc2oc(-c3ccccc3)cc(=O)c2c(O)c1OC", "cell shape (Z-score)": 3.73}, {"smiles": "CC(O)CCCc1cc(O)cc(O[C@@H]2O[C@H](CO)[C@@H](O)[C@H](O)[C@H]2O)c1", "note": "(stereo partly drawn)", "cell shape (Z-score)": 0.302}, {"smiles": "COc1cc(O[C@@H]2O[C@H](CO[C@H]3OC[C@](O)(CO)[C@H]3O)[C@@H](O)[C@H](O)[C@H]2O)cc(OC)c1OC", "cell shape (Z-score)": 1.07}, {"smiles": "c1ccc2nc(C3=NCCN3)ccc2c1", "cell shape (Z-score)": 0.187}, {"smiles": "O=C(O)CCCc1ccccc1", "cell shape (Z-score)": 0.59}, {"smiles": "CC1(C)CC[C@]2(C(=O)O[C@@H]3O[C@H](CO[C@@H]4O[C@H](CO)[C@@H](O)[C@H](O)[C@H]4O)[C@@H](O)[C@H](O[C@@H]4O[C@H](CO)[C@@H](O)[C@H](O)[C@H]4O)[C@H]3O)CC[C@]3(C)C(=CCC4[C@@]5(C)CC[C@H](O)[C@@](C)(C(=O)O)C5CC[C@]43C)C2C1", "note": "(stereo partly drawn)", "cell shape (Z-score)": 1.07}, {"smiles": "C[C@@](Cc1ccc(O)c(O)c1)(NN)C(=O)O", "cell shape (Z-score)": 1.55}, {"smiles": "C=C1C(=O)O[C@@H]2[C@H]3C(CO)=CC(=O)C3=C(C)C[C@H](OC(=O)Cc3ccc(O)cc3)[C@@H]12", "cell shape (Z-score)": -6.23}, {"smiles": "COc1cc(/C=C/C(=O)O[C@H]2CC[C@]34CC35CC[C@]3(C)[C@@H](C(C)CCC=C(C)C)CC[C@@]3(C)C5CCC4C2(C)C)ccc1O", "note": "(stereo partly drawn)", "cell shape (Z-score)": -1.25}, {"smiles": "C=C1C(=O)O[C@@H]2[C@H]3C(=C)[C@@H](O[C@@H]4O[C@H](CO)[C@@H](O)[C@H](O)[C@H]4O)C[C@H]3C(=C)C[C@@H](O)[C@@H]12", "cell shape (Z-score)": 2.36}, {"smiles": "Cc1noc(NS(=O)(=O)c2ccc(N)cc2)c1C", "cell shape (Z-score)": 2.76}, {"smiles": "O=C(Nc1ccc(C(=O)O)c(O)c1)c1ccccc1", "cell shape (Z-score)": 1.5}, {"smiles": "COc1ccc(C(=O)CC2(O)C(=O)Nc3c(Cl)ccc(Cl)c32)cc1", "note": "(stereo not drawn)", "cell shape (Z-score)": -7.6}, {"smiles": "COC1CC(O[C@H]2CC[C@]3(C)C4CC[C@@]5(C)C(=O)[C@]4(CC[C@@H]3C2)CC[C@@H]5C2=CC(=O)OC2)OC(C)C1OC1OC(COC2OC(CO)C(O)C(O)C2O)C(O)C(O)C1O", "note": "(stereo partly drawn)", "cell shape (Z-score)": 0.241}, {"smiles": "Cc1cc(N2CCCCC2)nc2ccccc12", "cell shape (Z-score)": 0.281}, {"smiles": "CCCn1c(=O)c(C)cn2nc(N)nc12", "cell shape (Z-score)": 3.53}, {"smiles": "COCCCCC(=NOCCN)c1ccc(C(F)(F)F)cc1", "cell shape (Z-score)": -14.7}, {"smiles": "O=C(c1ccc(Nc2nccc(-c3cc4ccccc4s3)n2)cc1)N1CCC(N2CCCC2)CC1", "cell shape (Z-score)": -4.98}, {"smiles": "Cc1c(OCC(F)(F)F)ccnc1CS(=O)c1nc2ccccc2[nH]1", "note": "(stereo not drawn)", "cell shape (Z-score)": 3.11}, {"smiles": "O=C(CCCc1ccc(-c2ccccc2F)cc1)Nc1ccc(O)cc1", "cell shape (Z-score)": -4.74}, {"smiles": "Cc1c(Cl)cccc1Nc1ccccc1C(=O)O", "cell shape (Z-score)": 1.66}, {"smiles": "C=C1CCC2C(CC2(C)C)C(=O)CCC1O", "note": "(stereo not drawn)", "cell shape (Z-score)": -1.93}, {"smiles": "O=c1[nH]c2cc(Cl)ccc2c(O)c1-c1cccc(Oc2ccccc2)c1", "cell shape (Z-score)": -0.358}, {"smiles": "Cc1cccc(-c2[nH]c(C(C)(C)C)nc2-c2ccc3nccnc3c2)n1", "cell shape (Z-score)": 4.84}, {"smiles": "c1ccc2cc(C3=NCCN3)ncc2c1", "cell shape (Z-score)": -4.69}, {"smiles": "Cc1cc(NS(=O)(=O)c2ccc(N)cc2)no1", "cell shape (Z-score)": -8.11}, {"smiles": "CC(C)c1ccc(Cn2ccc3c4c(N)nc(NC5CC5)nc4ccc32)cc1", "cell shape (Z-score)": -4.69}, {"smiles": "CCC(=O)OCC1=CCCC2C1(C)CCC(C)C2(C)CCC(C)CC(=O)O", "note": "(stereo not drawn)", "cell shape (Z-score)": 0.255}, {"smiles": "COc1c(-c2coc3cc4c(cc3c2=O)CC(O)C(C)(C)O4)ccc2c1C=CC(C)(C)O2", "note": "(stereo not drawn)", "cell shape (Z-score)": -0.764}, {"smiles": "CC(=O)O[C@@H]1[C@@H](O)[C@H](C)O[C@@H](Oc2c(-c3ccc(O)cc3)oc3cc(O[C@@H]4O[C@@H](C)[C@H](O)[C@@H](O)[C@H]4O)cc(O)c3c2=O)[C@@H]1O", "cell shape (Z-score)": 1.24}, {"smiles": "c1ccc(-c2n[nH]c3c2oc2ccccc23)cc1", "cell shape (Z-score)": 0.646}, {"smiles": "c1ccc2nc(C3=NCCN3)cnc2c1", "cell shape (Z-score)": 1.3}, {"smiles": "COc1cc2c(c(OC)c1OC)C[C@H]1COC(=O)[C@@H]1Cc1c-2cc(OC)c(OC)c1OC", "cell shape (Z-score)": -9.6}, {"smiles": "C[C@@H]1O[C@@H](Oc2ccc(-c3coc4cc(O[C@@H]5O[C@@H](C)[C@H](O)[C@@H](O)[C@H]5O)cc(O)c4c3=O)cc2)[C@H](O)[C@H](O)[C@H]1O", "cell shape (Z-score)": -0.632}, {"smiles": "CNCC[C@@H](Oc1ccccc1C)c1ccccc1", "cell shape (Z-score)": 0.617}, {"smiles": "Cc1cc2nc3c(=O)[nH]c(=O)nc-3n(C)c2cc1C=O", "cell shape (Z-score)": -7.12}, {"smiles": "COC(=O)C1=C(C)NC(C)=C(C(=O)OCCCN2CCC(c3ccccc3)(c3ccccc3)CC2)[C@H]1c1cccc([N+](=O)[O-])c1", "cell shape (Z-score)": 1.82}, {"smiles": "CC#CCOC(=O)c1c(C)nc2sc3c(c2c1N)CCC(O)C3", "note": "(stereo not drawn)", "cell shape (Z-score)": -0.105}, {"smiles": "CC(=O)OCC(=O)[C@@]1(O)CCC2C3CCC4=CC(=O)CC[C@]4(C)C3C(=O)C[C@@]21C", "note": "(stereo partly drawn)", "cell shape (Z-score)": -0.245}, {"smiles": "Nc1cc(-c2ccncc2)c[nH]c1=O", "cell shape (Z-score)": 0.0533}, {"smiles": "COc1ccc2c(c1OC)OC[C@@H](c1ccc(OC)c(OC)c1OC)C2", "cell shape (Z-score)": 2.19}, {"smiles": "CC/C(=C(/CC)c1ccc(O)cc1)c1ccc(O)cc1", "cell shape (Z-score)": 1.77}, {"smiles": "COc1cc2c(c(O)c1OC)C(=O)CC(c1ccc(O)cc1)O2", "note": "(stereo not drawn)", "cell shape (Z-score)": 0.892}, {"smiles": "CCn1cc(C(=O)O)c(=O)c2cc(F)c(N3CCNCC3)nc21", "cell shape (Z-score)": -1.1}, {"smiles": "O=C(O)CCCN1C(=O)c2cccc3cccc(c23)C1=O", "cell shape (Z-score)": 1.83}, {"smiles": "COc1nc(N)nc2c1ncn2[C@@H]1O[C@H](CO)[C@@H](O)[C@@H]1O", "cell shape (Z-score)": "0.62 ± 1.5"}, {"smiles": "C[C@@H](NC(=O)/C(C#N)=C\\c1ccc(O)c(O)c1)c1ccccc1", "cell shape (Z-score)": 0.038}, {"smiles": "COC(=O)Nc1nc2cc(SC(C)C)ccc2[nH]1", "cell shape (Z-score)": "-4.88 ± 0.16"}, {"smiles": "Cc1cc(O)cc2oc3cc(O)cc(O)c3c(=O)c12", "cell shape (Z-score)": -1.58}, {"smiles": "CC1OC(O[C@H]2CC[C@@]3(C)C(CC[C@]4(C)C3CC=C3C5CC(C)(C)CC[C@]5(C(=O)OC5OC(CO)C(OC6OC(CO)C(O)C(O)C6O)C(O)C5O)CC[C@]34C)C2(C)C)C(O)C(O)C1OC1OCC(O)(COC2OCC(O)C(OC3OCC(OC4OCC(O)(CO)C4O)C(O)C3O)C2O)C1O", "note": "(stereo partly drawn)", "cell shape (Z-score)": 0.323}, {"smiles": "CC(=O)O[C@@H]1[C@@H](O)[C@H](C)O[C@@H](O[C@H]2[C@@H]3C=CO[C@@H](O[C@@H]4O[C@H](CO)[C@@H](O)[C@H](O)[C@H]4O)[C@@H]3[C@@]3(CO)O[C@@H]23)[C@@H]1OC(=O)/C=C/c1ccc(O)cc1", "cell shape (Z-score)": "-0.936 ± 2.8"}, {"smiles": "CCOc1cc(/C=C(/C#N)C(N)=O)cc(CSc2ccccc2)c1O", "cell shape (Z-score)": 2.62}, {"smiles": "CC(C)(C)c1ccc(S(=O)(=O)NCc2ccc(C(=O)Nc3cccnc3)cc2)cc1", "cell shape (Z-score)": 1.14}, {"smiles": "O=C(O)Cn1c(C(=O)Nc2nc(-c3ccccc3Cl)cs2)cc2ccccc21", "cell shape (Z-score)": 2.41}]}]}
